From PubChem
TrxR1 substrate – rat thioredoxin reductase 1 substrate activity; O89049; purified TrxR1 substrate turnover, NADPH consumption readout; Potency, µM (top dose mostly 114 µM), for the others: at the highest dose activity change, negative = substrate turnover; 0.01% of 390,000 active; AID 588456; further: nearly all actives have a fitted effect of over 50% in size
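Rat TrxR1, dispensed at 90 nM, was prereduced with 400 uM NADPH (final) for 5 min at ~22 deg C, then incubated with compound 15 min before 400 uM selenite. A first-read NADPH fluorescence drop versus no-compound background flagged substrates.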
rTrxR1 inhibitor – rat TrxR1 inhibition. 1% of 390,000 active. Potency, µM (titrated, usually from 114 µM), without a hit: at the top dose activity change, negative = inhibition, actives largely listed as inhibitors. O89049. AID 588453. recombinant rTrxR1, NADPH fluorescence consumption, selenite substrate; further: nearly all actives have a fitted effect of over 65% in size
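Rat TrxR1 (90 nM in the dispensed reagent) was pre-reduced with 400 uM NADPH for 5 min at room temperature, then incubated with compound for 15 min. After 400 uM selenite was added, NADPH fluorescence (Ex 340/Em 450 nm) was followed for 8 min.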
IDH1 R132H inh – human IDH1 R132H inhibition | IDH1-R132H enzyme, NADPH consumption, diaphorase/resazurin fluorescence | Potency, µM (top dose mostly 76.6 µM), without a hit: top-dose activity change, negative = inhibition, usual class: inhibitors | 0.093% of 390,000 active | AID 602179; further: nearly all actives have a fitted effect of over 65% in size
Target sequence (O75874 whole entry R132H, stated change not applied): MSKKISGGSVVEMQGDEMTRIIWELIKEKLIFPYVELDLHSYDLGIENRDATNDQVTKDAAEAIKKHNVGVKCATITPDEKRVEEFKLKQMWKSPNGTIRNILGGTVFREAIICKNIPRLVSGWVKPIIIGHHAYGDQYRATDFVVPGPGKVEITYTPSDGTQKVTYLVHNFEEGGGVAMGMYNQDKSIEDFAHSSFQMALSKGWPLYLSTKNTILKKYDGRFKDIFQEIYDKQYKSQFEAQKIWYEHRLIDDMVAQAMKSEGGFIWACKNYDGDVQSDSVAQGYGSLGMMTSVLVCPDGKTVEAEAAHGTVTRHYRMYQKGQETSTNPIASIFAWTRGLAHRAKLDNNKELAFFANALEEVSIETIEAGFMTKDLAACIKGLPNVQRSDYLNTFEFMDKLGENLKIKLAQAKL
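IDH1-R132H (0.5 ug/mL dispensed) in pH 7.5 Tris buffer was preincubated 30 min with compound, then given a substrate mix of 0.016 mM NADPH and 2 mM alpha-KG for 80 min at room temperature; remaining NADPH was read by diaphorase/resazurin fluorescence.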
VDR inh – vitamin D3 receptor (human) inhibition | AID 504847 | VDR-SRC2-3 peptide fluorescence polarization, 2 h | 0.93% of 400,000 active | P11473 | Potency, µM, inactives show max response, negative = inhibition, actives largely listed as inhibitors
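Fluorescence polarization assay of small-molecule disruption of VDR binding to coregulator peptide SRC2-3. Compounds and controls pin-transferred, then read after 2 h incubation at ambient room temperature.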
PLK1 PBD block – blocks phosphopeptide binding to human PLK1 polo-box domain | Plk1 PBD binding of FITC phosphopeptide, fluorescence polarization | 2.8% of 360,000 active | Potency, µM, without a hit: max response, negative = inhibition, most hits filed as inhibitors; further: series mostly up to about 57 µM; nearly all actives have a fitted effect of over 65% in size
Sfp inh – Sfp phosphopantetheinyl transferase inhibition; AID 1490; Potency, µM, for inactives: largest response in the series, negative = inhibition, hits mostly inhibitors; Q9F4F7; 3.5% of 310,000 active; Biochemical Sfp PPTase activity, qHTS;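 further: the enzyme is Sfp with the accession as filed and its product quenches rhodamine fluorescence; 0% = enzyme reaction without inhibitor and -100% = no enzyme wells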
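Step 1, compound plus 15 nM Sfp-PPTase, 15 min, room temperature. Step 2, add rhodamine-CoA (5 uM) and BHQ-2-YbbR (12.5 uM). Step 3, read 525/598 nm fluorescence at 0 and 30 min.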
Starred values were filed as active, the others as inactive; [ ] = dose if it differs, or a comment. Sampled rows, rich in hits. Any-hit rate of the full collection: about 5.2%. The call rests on the fitted dose curve; in most records, active means well fitted curve in the direction sought with a large enough effect; inconclusive means small, poorly fitted or top-dose-only effect, or another doubt; inactive means no such curve, though single readings can be large; an effect the other way counts as inactive or inconclusive. Unless noted, on the % scale 0 is the no-effect control and ±100 the full control effect; potency means the concentration at half of the fitted maximal effect.

`O=C(O)/C=C/C(=O)NNC(=O)c1ccc(Cl)cc1Cl` gave TrxR1 substrate 6.6%[57.1 µM], rTrxR1 inhibitor 22.9%[57.1 µM], IDH1 R132H inh 7.4%, VDR inh -2.4%, PLK1 PBD block 23.8µM* and Sfp inh inconclusive.
For CCOc1cccc(C2c3c(oc4ccc(F)cc4c3=O)C(=O)N2CCOC)c1 (stereo not drawn) the results were TrxR1 substrate 2.9%, rTrxR1 inhibitor 30.1%, IDH1 R132H inh -14.2% and VDR inh -0.9%.
For Cc1cccc(N2C(=O)c3cccc4c(N(C)CCO)ccc(c34)C2=O)c1 the results were TrxR1 substrate 20.7%[57.1 µM], rTrxR1 inhibitor -17.8%[57.1 µM], IDH1 R132H inh 6.5%, VDR inh -1.0%, PLK1 PBD block 10.6µM* and Sfp inh 4.6%.
Screening C=C(C(=O)OC)C(NC(=O)OC)c1ccccc1 (stereo not drawn) returned VDR inh 1.6% and Sfp inh -3.4%.
Screening CCN(C(=O)NCc1noc2ccccc12)c1cc(C)ccc1C returned TrxR1 substrate -6.6%, rTrxR1 inhibitor -4.5%, IDH1 R132H inh 11.2% and VDR inh -7.9%.
`COc1cc(NC(=O)CCl)ccc(=O)c1` gave IDH1 R132H inh -2.7% and PLK1 PBD block -12.5%.
CCOC(=O)C1CCN(CCC(=O)Nc2ccccc2Cl)CC1 was read as TrxR1 substrate 0.5%, rTrxR1 inhibitor 3.8%, IDH1 R132H inh -7.1%, VDR inh 3.4%, PLK1 PBD block 23.8µM* and Sfp inh 13.5%.
For CCn1c(/C=C/c2ccc(O)c(O)c2)nc2ccccc2c1=O the results were TrxR1 substrate -15.3%, rTrxR1 inhibitor -1.9%, IDH1 R132H inh -7.2%, VDR inh -25.6%, PLK1 PBD block 5.4% and Sfp inh 79.4µM*.
`Cc1ccc(CN2CCN(C(=O)c3ccco3)CC2)cc1` gave TrxR1 substrate 7.2%, rTrxR1 inhibitor 0.1%, IDH1 R132H inh 4.5%, VDR inh 17.3%, PLK1 PBD block -5.4% and Sfp inh -2.7%.
Screening Cc1ccc2c(c1)C(=C(C#N)C#N)C(=O)N2CCN1CCCCC1 returned TrxR1 substrate -11.9%[11.4 µM], rTrxR1 inhibitor 45.8%[11.4 µM], IDH1 R132H inh -0.5%, VDR inh 12.1%, PLK1 PBD block inconclusive and Sfp inh -17.7%.
`CCOc1ccccc1N(CC(=O)Nc1ccc(OC)c(Cl)c1)S(=O)(=O)c1ccccc1` gave TrxR1 substrate -8.0%[57.1 µM], rTrxR1 inhibitor 18.8%[57.1 µM], IDH1 R132H inh 23.6% and VDR inh -4.6%.
`CN(C)C(=O)CSc1cccc2cccnc12` gave TrxR1 substrate 26.9%[57.1 µM], rTrxR1 inhibitor -20.8%[57.1 µM], IDH1 R132H inh -3.5%, VDR inh -23.1%, PLK1 PBD block 11.9µM* and Sfp inh -21.2%.
For COc1ccc(C(=O)N2CCN(c3ccccc3OC)CC2)cc1 the results were TrxR1 substrate -2.8%, rTrxR1 inhibitor 3.1%, IDH1 R132H inh -2.3%, VDR inh -7.9%, PLK1 PBD block -12.1% and Sfp inh 7.5%.
`O=C(CSc1nc(-c2ccccc2)c(-c2ccccc2)[nH]1)NCc1ccco1` gave TrxR1 substrate 4.2%, rTrxR1 inhibitor -0.5%, IDH1 R132H inh 0.5%, VDR inh inconclusive, PLK1 PBD block 21.2µM* and Sfp inh 15.6%.
For Clc1nc(Nc2ccc(N3CCOCC3)cc2)c2ccccc2n1 the results were TrxR1 substrate 3.4%[57.1 µM], rTrxR1 inhibitor 20.1%[57.1 µM], IDH1 R132H inh 5.4%, VDR inh 22.6%, PLK1 PBD block -9.1% and Sfp inh -6.1%.
Cc1cccc(C(=O)NN2S(=O)(=O)c3ccccc3S2(=O)=O)c1 was read as TrxR1 substrate 6.4%, rTrxR1 inhibitor 16.2%, IDH1 R132H inh 4.3%, VDR inh 6.5%, PLK1 PBD block -4.7% and Sfp inh 50.1µM*.
Screening C[N+]1(CC(=O)OCCCC2CCCCC2)CCCC1 returned TrxR1 substrate 4.1%[57.1 µM], rTrxR1 inhibitor 17.0%[57.1 µM], IDH1 R132H inh -6.8%, VDR inh -22.1%, PLK1 PBD block 29.9µM* and Sfp inh -1.9%.
`c1ccc(CNc2oc(-c3ccccc3)nc2-c2cccc3ccccc23)cc1` gave VDR inh inconclusive and Sfp inh -12.6%.
N#Cc1c(N)sc(=S)c2c1CCCC2 was read as TrxR1 substrate -17.1%, rTrxR1 inhibitor inconclusive, IDH1 R132H inh 7.7%, VDR inh -10.0%, PLK1 PBD block inconclusive and Sfp inh 31.6µM*.
`COc1cc(C(=O)OCc2cccc(S(=O)(=O)N3CCOCC3)c2)ccc1OCC(C)C` gave TrxR1 substrate -9.1%, rTrxR1 inhibitor -7.3%, IDH1 R132H inh 18.2%, VDR inh 9.3% and PLK1 PBD block -7.0%.
Screening Cc1cc2ccccc2nc1SCC(=O)NC1CCCC1 returned TrxR1 substrate 4.6%[57.1 µM], rTrxR1 inhibitor 20.7%[57.1 µM], IDH1 R132H inh -7.9%, VDR inh inconclusive, PLK1 PBD block 23.8µM* and Sfp inh 12.8%.
`COC(=O)c1c(NC(=O)CCc2ccc(C)o2)sc(C)c1C` gave TrxR1 substrate 7.7%, rTrxR1 inhibitor inconclusive, IDH1 R132H inh 4.0%, VDR inh inconclusive, PLK1 PBD block -23.1% and Sfp inh 20µM*.
COc1cccc(C(=O)Nc2nc(-c3ccccc3)c(-c3ccccc3)o2)c1 was read as TrxR1 substrate 1.6%, rTrxR1 inhibitor 28.5%, IDH1 R132H inh -6.1%, VDR inh -19.6%, PLK1 PBD block inconclusive and Sfp inh 27.3%.
CN1CCN(C2=C(Cl)C(=O)N(c3cccc(Cl)c3)C2=O)CC1 was read as TrxR1 substrate -8.9%, rTrxR1 inhibitor inconclusive, IDH1 R132H inh -2.9%, VDR inh -8.5%, PLK1 PBD block -23.0% and Sfp inh -23.4%.
Screening O=C(CSc1nnnn1C1CCCCC1)Nc1cccc(NC(=O)c2ccco2)c1 returned TrxR1 substrate 7.5%[57.1 µM], rTrxR1 inhibitor -8.2%, IDH1 R132H inh 1.9%, VDR inh -9.6%, PLK1 PBD block 2.99µM* and Sfp inh 16.9%.
Screening CC(C)(C)NC(=O)c1ccc(NC(=O)c2ccccc2-c2ccccc2C(=O)O)cc1 returned TrxR1 substrate -1.3%, rTrxR1 inhibitor 25.4%[2.29 µM], IDH1 R132H inh 1.2%, VDR inh -14.8%, PLK1 PBD block -1.2% and Sfp inh 16.2%.
CS(=O)(=O)c1ccc(Nc2nc(C(N)c3ccccc3Cl)cs2)cc1 (stereo not drawn) was read as PLK1 PBD block -15.5%.
